Bioassay records: PubChem BioAssay, The Scripps Research Institute Molecular Screening Center
TEAD-YAP block: TEAD-YAP interaction inhibition; 1.4% of 640,000 active; HEK-TIYL cells, TEAD-Gal4/YAP UAS-luciferase luminescence; inhibition, % at 9.12 µM; in the data active means inhibition above about 32%;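 further: 0% = median of test compound wells and 100% = reference inhibitor wells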
MITF inh: blocks human microphthalmia-associated transcription factor. O75030. AlphaScreen MITF homodimerization, bead proximity signal. inhibition, % at 2.6 µM. 0.91% of 650,000 active. AID 1259374; in the data active means inhibition above about 50%;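 further: 0% = vehicle wells with protein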
Target sequence (O75030 whole entry, looked up): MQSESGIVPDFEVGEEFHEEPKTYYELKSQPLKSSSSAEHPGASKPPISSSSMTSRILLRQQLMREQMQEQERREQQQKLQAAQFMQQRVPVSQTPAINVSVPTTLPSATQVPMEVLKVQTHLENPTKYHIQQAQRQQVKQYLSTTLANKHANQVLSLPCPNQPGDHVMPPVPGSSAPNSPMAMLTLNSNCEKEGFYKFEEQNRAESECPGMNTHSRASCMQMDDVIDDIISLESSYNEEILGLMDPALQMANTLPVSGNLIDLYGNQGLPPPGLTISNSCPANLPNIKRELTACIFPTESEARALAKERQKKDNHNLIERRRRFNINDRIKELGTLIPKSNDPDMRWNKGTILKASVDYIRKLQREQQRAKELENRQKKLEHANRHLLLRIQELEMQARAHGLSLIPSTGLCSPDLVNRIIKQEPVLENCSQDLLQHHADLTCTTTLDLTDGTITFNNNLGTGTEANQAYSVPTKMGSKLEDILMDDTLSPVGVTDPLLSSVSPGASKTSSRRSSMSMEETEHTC
GPR151 ag: human GPR151 activation | Q8TDV0 | PathHunter beta-arrestin GPR151 cells, luminescence | activation, % at 11.2 µM | 1% of 650,000 active | AID 1508602; in the data active means activation above about 4.9%;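 further: 0% = median of compound wells and 100% = cells with positive control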
FBW7 act: activators of human E3 ligase FBW7; AID 1259310; Q969H0; AlphaScreen FBW7–phospho-cyclin E peptide binding, activator screen; normalized activity (activation), % at 26.1 µM; 0.13% of 650,000 active; in the data active means normalized activity above about 1.9%;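 further: purified mutant Fbw7 with reduced substrate affinity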
Numbers without * were called inactive. Most compounds without a hit are left out; they make up all but 3.5% or so of the library.

SMILES | TEAD-YAP block | MITF inh | GPR151 ag | FBW7 act
CCCNC(=O)N1CCc2nc(N3CCOCC3)[nH]c(=O)c2C1 | 6.9 | -0.2 | -1.6 | 0.0
CCCCC(=O)NC(c1ccc(C)cc1)c1ccc2cccnc2c1O (stereo not drawn) | 85.5* | 14.2 | -0.1 | -0.4
COc1ccc(Cc2nnc(SCC(=O)Nc3ccc(F)cc3)o2)cc1 | 1.6 | -2.4 | -0.3 | 0.3
CCNCc1cc(Br)ccc1OC | 8.5 | 14.4 | 1.3 | 0.3
O=C(c1cc(-c2ccc(O)cc2)on1)N1CCCCC1 | 45.0* | 4.2 | -0.6 | 0.1
Cc1noc(CNC(=O)c2ccc(F)cc2F)n1 | 6.5 | 9.5 | -0.9 | 0.8
COc1cc(C2CC(=O)Nc3cc4c(cc32)OCO4)c(Br)c(OC)c1OC (stereo not drawn) | 51.1* | -3.1 | -0.8 | -0.1
COc1ccc(Nc2c(-c3ccc(C)cc3)c(=O)c2=O)cc1 | -5.5 | -8.4 | 0.5 | 0.0
COc1ccc(Nc2c(CCC(C)C)c(C)c(C#N)c3nc4ccccc4n23)cc1 | -4.2 | 18.0 | 0.1 | 0.6
CCC(C)(C)n1nnnc1CN1CCC(c2nc3ccc(Cl)cc3[nH]2)CC1 | 34.7* | 20.4 | 0.6 | 0.3
CCN1C(=O)CC(NNC(=O)CCCCC(=O)NNC2CC(=O)N(CC)C2=O)C1=O (stereo not drawn) | 0.2 | -18.9 | 0.7 | -0.2
COc1cccc(/C=N/N2C(=O)CSC2=S)c1O | -13.1 | 76.6* | -0.1 | -1.6
CCOc1ccc(-c2nc(-c3ccccc3)no2)cc1 | 61.7* | 12.8 | -2.5 | 0.0
C/C(=N\NC(=O)C1COc2ccccc2O1)c1ccco1 (stereo not drawn) | 39.1* | -0.9 | -0.9 | 0.4
Nc1nc(Nc2ccc(Oc3ccccc3)cc2)cc(-c2ccccc2)n1 | 44.2* | 7.9 | 4.3 | 0.0
CCN(CC)CCNc1nc2cc(OC)c(OC)cc2c2nc(-c3ccccc3)nn12 | 54.4* | 9.2 | 0.3 | -0.5
O=c1c(CN2CCN(c3cccc(C(F)(F)F)c3)CC2)coc2ccccc12 | 62.2* | 35.4 | 0.5 | -0.1
COc1ccccc1NC(C)C(=O)N/N=C/c1cccc(OC)c1O (stereo not drawn) | 16.3 | 21.5 | 0.5 | -0.1
COc1ccccc1OCC(=O)NCC(c1ccsc1)N1CCCC1 (stereo not drawn) | 1.6 | 9.7 | 2.1 | 0.1
CCOc1ccc(S(=O)(=O)Nc2cc3c(C(=O)OC)c(C)oc3c3ccccc23)cc1 | 63.1* | -1.9 | 1.8 | 0.0
Cc1ccccc1NC(=O)CSC1=C(C#N)C(c2ccco2)C2=C(CCCC2=O)N1 (stereo not drawn) | 45.0* | 12.5 | 0.3 | 0.1
COc1ccccc1NC(=O)Cc1noc(CSc2nnc(-c3ccccc3)o2)n1 | -11.3 | 9.3 | 0.4 | 4.5*
CC(=O)c1ccc(NC(=O)Nc2ccn(Cc3cccc4ccccc34)n2)cc1 | -5.0 | -16.4 | 4.0 | 0.1
C/C1=C2N=C(/C=C3N=C(/C(C)=C4\NC(C(CC(N)=O)C4(C)CCC(=O)NCC(C)OP(=O)(O)OC4C(CO)OC(n5cnc6cc(C)c(C)cc65)C4O)C4(C)N=C1C(CCC(N)=O)C4(C)CC(N)=O)C(CCC(N)=O)C\3(C)C)C(CCC(N)=O)C/2(C)CC(N)=O (stereo not drawn) | 33.1* | -35.1 | -9.3 | -0.5
COc1ccc(CN2C(=O)C(=O)c3cc(Br)ccc32)cc1 | 63.6* | 1.6 | 0.8 | -0.4
SMILES | TEAD-YAP block | MITF inh | GPR151 ag | FBW7 act
Cc1cccc(C)c1NC(=O)C1(N(C)C(=O)C2CCCN2C(=O)C(C)(C)C)CCCCC1 (stereo not drawn) | 14.7 | -1.8 | 0.4 | 0.9
CC(=O)Nc1ccc(Nc2nc(N3CCc4ccccc4C3)nc3c2ncn3-c2ccsc2)cc1 | 39.6* | 9.7 | -2.5 | 0.0
Cc1ccc(NC(=O)CSc2nnc(C)s2)c(C)c1 | -11.2 | -2.6 | -0.4 | 0.0
Cc1nn(-c2ccccc2)c2c1C(c1ccccc1Cl)C(C#N)=C(N)O2 (stereo not drawn) | -3.9 | 18.3 | -2.3 | -1.2
COc1ccccc1OS(=O)(=O)c1cn(C)c(=O)n(C)c1=O | 3.0 | 2.5 | -1.0 | 0.0
Nc1nc(N2CCOCC2)nc2c1ncn2Cc1ccc(C(F)(F)F)cc1 | -2.9 | 0.3 | -0.4 | -0.2
CCCn1nnnc1SCC(=O)NNC(=O)c1ccco1 | 1.2 | -7.1 | 0.3 | -0.2
CCOc1ccc(NC(=O)COc2c(C)cccc2C)cc1 | 31.4 | -23.2 | 0.1 | 0.0
CN1C(=O)c2ccc(NC(=O)c3ccc(Br)s3)cc2C1=O | -7.4 | 5.7 | 1.2 | 0.3
COc1ccc2cc(-c3nc(-c4ccccc4)no3)c(=O)oc2c1 | 58.6* | 4.2 | 0.2 | -0.1
CCCn1c(=O)c2c(nc3n(C4CCCCC4)c(C)cn23)n(C)c1=O | 5.7 | -5.8 | 0.7 | 0.5
O=C(NC1CC1)c1ccc2cncc(-c3cc4ccccc4o3)c2n1 | 50.0* | 2.2 | -1.0 | 0.0
Cc1ncoc1C(=O)N1CCC(Oc2ccc(C(=O)NCCc3ccccc3)cc2)CC1 | 49.5* | -2.4 | -0.5 | -0.1
CCCCN(CC)S(=O)(=O)c1cc(C(=O)Nc2ccc(Oc3ccccc3)cc2)ccc1F | 59.9* | -3.6 | 0.4 | -0.1
CCC(C)(C)n1nnnc1CN1CCC(c2nc3ccc(C)cc3[nH]2)CC1 | -5.6 | 37.3 | -0.7 | 0.1
COc1cccc(NC(=O)c2ccc(C)cc2Cl)c1 | 67.2* | 13.2 | -2.8 | 0.2
COc1ccc(CNC(=O)N2CCCC(c3nnc(-c4ccccc4F)s3)C2)cc1 (stereo not drawn) | -22.9 | 12.4 | -0.4 | -0.1
CC(=O)N1CCSc2cc(S(=O)(=O)NCCCc3ccccc3)ccc21 | 34.8* | 8.8 | 1.8 | 0.5
CN(C)c1cccc(Nc2ccnc3c(-c4cccc(CO)c4)cnn23)c1 | 63.0* | -19.0 | 0.8 | 0.0
COc1ccc(CCn2c(C)cc(C(=O)CCl)c2C)cc1 | 40.3* | 16.3 | 0.8 | 0.3
COc1cccc2sc(=NC(=O)c3cccc4ccccc34)n(C)c12 | 1.7 | 6.7 | -0.8 | 0.9
CC(C)n1cnc2c(NC3CCN(Cc4ccccc4)CC3)nc(NCc3cccnc3)nc21 | 76.4* | 16.4 | -2.1 | 0.3
COc1ccc(-c2csc3ncnc(Cl)c23)cc1OC | 33.9* | 13.1 | 1.5 | 1.8
CC(=O)N1CC(C)Sc2cc(S(=O)(=O)N3CCN(Cc4ccccc4)CC3)ccc21 (stereo not drawn) | 48.7* | 13.7 | -0.4 | 0.1
O=C1C(Nc2ccc(O)cc2)=C/C(=N/S(=O)(=O)c2cccc([N+](=O)[O-])c2)c2ccccc21 | 92.2* | 28.5 | -1.7 | -0.6
COc1ccc(/C(C)=N/Nc2nncc3ccccc23)cc1 | 33.0* | -6.2 | -1.0 | -0.2
Cc1cccc(NC(=O)c2cc3c(CO)cnc(C)c3oc2=Nc2cccc(F)c2)c1 | 7.2 | 6.5 | 0.9 | -0.1
OC(COc1ccccc1)CN1C2=NCCCN2c2ccccc21 (stereo not drawn) | -3.8 | 11.1 | 1.0 | 2.1*
CC(=O)Nc1ccc(Nc2nc(-c3ccc(C(=O)N4CCN(C)CC4)cc3)nc3c2ncn3-c2ccsc2)cc1 | 36.0* | 2.2 | 0.8 | 0.0
Cc1ccc(C(=O)Nc2ncc([N+](=O)[O-])s2)cc1 | 82.0* | 7.5 | -11.2 | -0.1
